What all share (assay): DAPPL (digital affinity profiling via proximity ligation, sequencing); 10 mM Tris-HCl pH 7.5, 50 mM NaCl, 1 mM DTT, 4% glycerol, room temperature, 30 min; GST-TFs on glutathione beads, 16-mer random dsDNA library, 0.1% formaldehyde crosslink after washing; high values mean tight binding
Common to all, as to conditions: protein: recombinant; tags: N-terminal GST; dsDNA, one strand shown

The target in one assay is T1, FLI1 (Homo sapiens, UniProt Q01543 1-452).
T1 sequence: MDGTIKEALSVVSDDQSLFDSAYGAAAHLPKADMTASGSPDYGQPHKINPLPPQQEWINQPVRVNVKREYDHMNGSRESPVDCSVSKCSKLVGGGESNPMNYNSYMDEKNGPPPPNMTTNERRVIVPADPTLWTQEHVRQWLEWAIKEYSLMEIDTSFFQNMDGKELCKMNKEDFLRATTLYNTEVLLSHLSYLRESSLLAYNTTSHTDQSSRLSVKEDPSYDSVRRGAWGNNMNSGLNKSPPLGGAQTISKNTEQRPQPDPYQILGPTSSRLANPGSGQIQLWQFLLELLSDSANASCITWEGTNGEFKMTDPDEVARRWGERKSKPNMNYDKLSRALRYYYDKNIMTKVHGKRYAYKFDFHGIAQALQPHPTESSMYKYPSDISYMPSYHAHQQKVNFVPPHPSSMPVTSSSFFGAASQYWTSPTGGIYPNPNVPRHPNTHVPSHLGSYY
The method, boiled down: (§1)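 After expression in yeast as GST fusions, human transcription factors were bound to glutathione beads, DNA-barcoded and mixed with a tag-only sample. The pools were incubated with 200 nmole of a 16-mer random double-stranded DNA library in Tris/NaCl/DTT/glycerol buffer (30 min, room temperature), washed and crosslinked with 0.1% formaldehyde. Proximity ligation with BsaI/T4 ligase ran for 1 h at 37 °C, before PCR amplification and sequencing on an Illumina NextSeq500. Binding signal is a hexamer's read frequency for a factor divided by its frequency for the tag-only sample.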

The next assay has as its target T2, GABPA (Homo sapiens, UniProt Q06546 1-454).
T2 sequence: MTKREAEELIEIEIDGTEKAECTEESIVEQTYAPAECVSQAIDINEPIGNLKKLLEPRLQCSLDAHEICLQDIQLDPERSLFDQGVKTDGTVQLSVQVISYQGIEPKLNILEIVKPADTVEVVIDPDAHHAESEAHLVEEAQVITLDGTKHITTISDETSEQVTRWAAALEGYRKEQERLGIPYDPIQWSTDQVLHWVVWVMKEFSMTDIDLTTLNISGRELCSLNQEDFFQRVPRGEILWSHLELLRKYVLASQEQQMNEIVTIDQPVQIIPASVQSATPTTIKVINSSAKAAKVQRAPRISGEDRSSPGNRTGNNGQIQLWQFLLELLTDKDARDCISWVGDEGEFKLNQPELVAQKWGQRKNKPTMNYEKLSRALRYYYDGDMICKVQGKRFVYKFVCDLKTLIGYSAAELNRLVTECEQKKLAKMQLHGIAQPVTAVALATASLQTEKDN
The method, boiled down: as §1

The next assay deals with T3, ERG (Homo sapiens, UniProt P11308 1-479).
T3 sequence: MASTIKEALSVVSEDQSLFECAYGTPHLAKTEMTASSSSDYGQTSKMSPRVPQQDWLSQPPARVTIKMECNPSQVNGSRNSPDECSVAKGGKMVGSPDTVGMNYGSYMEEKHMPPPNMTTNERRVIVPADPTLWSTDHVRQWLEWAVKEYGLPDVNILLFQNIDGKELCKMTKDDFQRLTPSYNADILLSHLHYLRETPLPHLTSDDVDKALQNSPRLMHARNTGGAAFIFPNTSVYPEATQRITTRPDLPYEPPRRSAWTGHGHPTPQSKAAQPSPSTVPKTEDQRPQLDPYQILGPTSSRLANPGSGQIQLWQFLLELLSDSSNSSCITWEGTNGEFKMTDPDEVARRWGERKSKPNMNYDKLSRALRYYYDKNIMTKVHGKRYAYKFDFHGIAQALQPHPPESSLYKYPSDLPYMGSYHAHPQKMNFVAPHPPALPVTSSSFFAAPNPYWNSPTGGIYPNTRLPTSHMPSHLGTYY
The essentials: as §1

The target of another assay is ELF1 (Homo sapiens, UniProt P32519 1-619). The essentials:
as §1

The next assay concerns the target T4, EHF (Homo sapiens, UniProt Q9NZC4 1-300).
T4 sequence: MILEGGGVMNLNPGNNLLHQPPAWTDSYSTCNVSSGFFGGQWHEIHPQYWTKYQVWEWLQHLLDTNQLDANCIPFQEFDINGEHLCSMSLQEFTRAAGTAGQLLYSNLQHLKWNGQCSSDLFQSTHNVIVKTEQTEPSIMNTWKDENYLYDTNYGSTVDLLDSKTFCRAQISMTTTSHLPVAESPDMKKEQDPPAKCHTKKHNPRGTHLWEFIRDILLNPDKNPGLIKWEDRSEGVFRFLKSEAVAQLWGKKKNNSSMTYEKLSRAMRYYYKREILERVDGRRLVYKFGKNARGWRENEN
The essentials:
as §1

Another assay addresses SPI1 (Homo sapiens, UniProt P17947 1-270). The essentials:
as §1

The target of a further assay is SPIB (Homo sapiens, UniProt Q01892 1-262). The essentials: as §1
SPIB, sequence (Q01892 whole entry): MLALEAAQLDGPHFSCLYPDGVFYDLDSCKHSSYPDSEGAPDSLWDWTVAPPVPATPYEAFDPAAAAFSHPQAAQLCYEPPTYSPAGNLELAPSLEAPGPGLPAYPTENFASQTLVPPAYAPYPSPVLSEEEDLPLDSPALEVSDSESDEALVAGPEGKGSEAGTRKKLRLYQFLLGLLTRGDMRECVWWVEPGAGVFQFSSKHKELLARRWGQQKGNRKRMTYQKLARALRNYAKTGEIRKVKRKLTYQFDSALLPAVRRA
Another assay deals with T5, FEV (Homo sapiens, UniProt Q99581 1-238).
T5 sequence: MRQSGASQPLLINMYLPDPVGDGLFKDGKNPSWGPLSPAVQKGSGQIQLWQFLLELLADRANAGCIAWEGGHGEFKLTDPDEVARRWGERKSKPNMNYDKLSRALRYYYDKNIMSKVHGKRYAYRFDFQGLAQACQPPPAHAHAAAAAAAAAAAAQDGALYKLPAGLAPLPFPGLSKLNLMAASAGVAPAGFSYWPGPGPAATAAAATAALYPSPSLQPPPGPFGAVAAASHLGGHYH
The essentials:
as §1

A further assay addresses ETV5 (Homo sapiens, UniProt P41161 1-510). The method, boiled down: as §1
The next assay addresses T6, SPIC (Homo sapiens, UniProt Q8N5J4 1-248).
T6 sequence: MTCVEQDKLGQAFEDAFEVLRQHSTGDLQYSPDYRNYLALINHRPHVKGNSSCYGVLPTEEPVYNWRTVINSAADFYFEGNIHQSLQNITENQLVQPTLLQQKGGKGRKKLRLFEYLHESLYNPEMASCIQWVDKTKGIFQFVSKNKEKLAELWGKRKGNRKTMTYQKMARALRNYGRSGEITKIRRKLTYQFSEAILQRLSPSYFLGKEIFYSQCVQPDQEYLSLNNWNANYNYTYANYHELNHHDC
The essentials: as §1

The target of the next assay is ELF4 (Homo sapiens, UniProt Q99607 1-663). The essentials:
as §1

For a further assay, the target named is ETV1 (Homo sapiens, UniProt P50549 1-477). The essentials: as §1
ETV1, sequence (P50549 whole entry): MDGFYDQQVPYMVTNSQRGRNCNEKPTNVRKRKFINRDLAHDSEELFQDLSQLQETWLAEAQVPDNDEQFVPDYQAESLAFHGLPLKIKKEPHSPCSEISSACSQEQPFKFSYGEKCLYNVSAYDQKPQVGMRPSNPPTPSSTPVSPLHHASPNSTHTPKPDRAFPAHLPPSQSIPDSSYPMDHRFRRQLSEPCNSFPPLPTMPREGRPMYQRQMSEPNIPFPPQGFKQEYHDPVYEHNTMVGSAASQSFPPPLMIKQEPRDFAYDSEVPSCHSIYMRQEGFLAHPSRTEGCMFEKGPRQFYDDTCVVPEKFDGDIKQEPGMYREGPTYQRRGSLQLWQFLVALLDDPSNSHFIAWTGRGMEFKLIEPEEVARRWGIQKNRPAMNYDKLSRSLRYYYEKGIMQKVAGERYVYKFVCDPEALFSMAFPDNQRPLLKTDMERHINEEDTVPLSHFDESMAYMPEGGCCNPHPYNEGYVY
For another assay, the target named is T7, ERF (Homo sapiens, UniProt P50548 1-548).
T7 sequence: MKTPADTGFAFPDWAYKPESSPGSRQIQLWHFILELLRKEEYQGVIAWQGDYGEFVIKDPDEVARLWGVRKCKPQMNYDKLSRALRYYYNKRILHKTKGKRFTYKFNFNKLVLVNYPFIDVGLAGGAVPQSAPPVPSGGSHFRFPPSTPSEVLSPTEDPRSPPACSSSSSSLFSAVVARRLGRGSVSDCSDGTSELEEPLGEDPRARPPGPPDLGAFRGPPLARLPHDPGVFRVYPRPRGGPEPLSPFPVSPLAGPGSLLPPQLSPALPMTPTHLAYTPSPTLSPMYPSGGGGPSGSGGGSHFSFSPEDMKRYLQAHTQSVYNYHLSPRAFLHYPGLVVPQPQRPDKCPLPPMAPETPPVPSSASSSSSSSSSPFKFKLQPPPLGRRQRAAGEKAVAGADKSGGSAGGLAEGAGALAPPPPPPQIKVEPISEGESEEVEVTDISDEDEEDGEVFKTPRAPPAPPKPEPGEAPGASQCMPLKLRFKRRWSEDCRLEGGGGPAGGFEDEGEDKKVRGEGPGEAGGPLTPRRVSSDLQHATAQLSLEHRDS
The method, boiled down:
as §1

The next assay has as its target T8, ETV3L (Homo sapiens, UniProt Q6ZN32 1-361).
T8 sequence: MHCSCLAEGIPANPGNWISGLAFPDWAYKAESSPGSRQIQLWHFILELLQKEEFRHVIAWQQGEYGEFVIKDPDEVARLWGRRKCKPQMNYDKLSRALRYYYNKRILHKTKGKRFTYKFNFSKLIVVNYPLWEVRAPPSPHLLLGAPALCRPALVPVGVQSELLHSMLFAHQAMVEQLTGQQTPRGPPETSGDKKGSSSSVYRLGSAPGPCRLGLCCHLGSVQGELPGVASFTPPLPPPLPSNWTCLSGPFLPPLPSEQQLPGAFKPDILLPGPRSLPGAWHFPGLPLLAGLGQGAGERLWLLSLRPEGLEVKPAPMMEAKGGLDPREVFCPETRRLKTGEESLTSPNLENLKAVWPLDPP
The essentials: as §1

The target in a further assay is T9, ETS2 (Homo sapiens, UniProt P15036 1-469).
T9 sequence: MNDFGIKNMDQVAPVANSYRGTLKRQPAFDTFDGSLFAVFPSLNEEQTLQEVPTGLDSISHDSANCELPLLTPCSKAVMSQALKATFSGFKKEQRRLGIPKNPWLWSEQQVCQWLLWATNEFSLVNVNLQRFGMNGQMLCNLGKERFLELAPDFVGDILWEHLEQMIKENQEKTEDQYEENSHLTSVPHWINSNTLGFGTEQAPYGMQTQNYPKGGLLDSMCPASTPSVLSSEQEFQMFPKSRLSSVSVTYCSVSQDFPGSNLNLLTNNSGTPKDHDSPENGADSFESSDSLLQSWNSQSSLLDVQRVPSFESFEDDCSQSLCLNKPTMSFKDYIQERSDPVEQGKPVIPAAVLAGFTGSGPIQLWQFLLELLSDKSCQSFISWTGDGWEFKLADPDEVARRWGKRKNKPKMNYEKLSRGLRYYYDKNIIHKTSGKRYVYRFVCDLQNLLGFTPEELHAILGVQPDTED
The method, boiled down: as §1

A further assay has as its target T10, ETV3 (Homo sapiens, UniProt P41162-2 1-143).
T10 sequence: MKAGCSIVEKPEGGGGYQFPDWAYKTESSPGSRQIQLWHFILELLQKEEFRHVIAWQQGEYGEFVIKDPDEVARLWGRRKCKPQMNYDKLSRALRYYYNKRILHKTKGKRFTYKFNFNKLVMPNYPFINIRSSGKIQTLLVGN
The method, boiled down:
as §1

The target in a further assay is ETV6 (Homo sapiens, UniProt P41212 1-452). The essentials:
as §1

ETV5, sequence (P41161 whole entry): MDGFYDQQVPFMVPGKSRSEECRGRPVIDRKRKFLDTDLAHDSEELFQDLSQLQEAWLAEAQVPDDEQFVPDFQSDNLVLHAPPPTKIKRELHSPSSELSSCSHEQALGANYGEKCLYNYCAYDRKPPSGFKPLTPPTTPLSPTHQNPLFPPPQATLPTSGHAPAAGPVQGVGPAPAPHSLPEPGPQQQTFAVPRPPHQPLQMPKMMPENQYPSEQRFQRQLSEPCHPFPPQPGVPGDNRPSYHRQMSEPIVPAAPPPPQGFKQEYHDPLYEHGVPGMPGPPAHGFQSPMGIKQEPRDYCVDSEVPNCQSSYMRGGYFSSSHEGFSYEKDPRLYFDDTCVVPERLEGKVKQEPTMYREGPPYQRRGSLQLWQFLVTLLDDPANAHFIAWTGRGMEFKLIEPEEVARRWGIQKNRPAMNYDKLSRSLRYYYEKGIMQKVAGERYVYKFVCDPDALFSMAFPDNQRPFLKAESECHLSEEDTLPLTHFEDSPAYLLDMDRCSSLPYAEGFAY
ELF1, sequence (P32519 whole entry): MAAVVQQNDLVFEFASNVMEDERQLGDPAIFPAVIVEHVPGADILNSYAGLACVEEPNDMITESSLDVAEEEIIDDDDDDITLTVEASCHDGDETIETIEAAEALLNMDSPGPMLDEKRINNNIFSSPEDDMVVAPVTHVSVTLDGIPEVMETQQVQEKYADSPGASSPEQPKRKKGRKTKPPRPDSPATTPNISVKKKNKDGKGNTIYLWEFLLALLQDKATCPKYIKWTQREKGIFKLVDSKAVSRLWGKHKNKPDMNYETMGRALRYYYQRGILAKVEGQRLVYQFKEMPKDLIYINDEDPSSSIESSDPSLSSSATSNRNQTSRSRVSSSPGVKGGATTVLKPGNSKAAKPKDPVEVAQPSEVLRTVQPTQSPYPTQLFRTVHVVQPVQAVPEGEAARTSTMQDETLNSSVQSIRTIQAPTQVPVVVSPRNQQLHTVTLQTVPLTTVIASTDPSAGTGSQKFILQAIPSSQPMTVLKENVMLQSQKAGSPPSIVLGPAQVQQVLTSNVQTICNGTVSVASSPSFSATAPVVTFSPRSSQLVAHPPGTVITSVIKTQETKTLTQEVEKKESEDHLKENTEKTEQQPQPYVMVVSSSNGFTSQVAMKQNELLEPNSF
ELF4, sequence (Q99607 whole entry): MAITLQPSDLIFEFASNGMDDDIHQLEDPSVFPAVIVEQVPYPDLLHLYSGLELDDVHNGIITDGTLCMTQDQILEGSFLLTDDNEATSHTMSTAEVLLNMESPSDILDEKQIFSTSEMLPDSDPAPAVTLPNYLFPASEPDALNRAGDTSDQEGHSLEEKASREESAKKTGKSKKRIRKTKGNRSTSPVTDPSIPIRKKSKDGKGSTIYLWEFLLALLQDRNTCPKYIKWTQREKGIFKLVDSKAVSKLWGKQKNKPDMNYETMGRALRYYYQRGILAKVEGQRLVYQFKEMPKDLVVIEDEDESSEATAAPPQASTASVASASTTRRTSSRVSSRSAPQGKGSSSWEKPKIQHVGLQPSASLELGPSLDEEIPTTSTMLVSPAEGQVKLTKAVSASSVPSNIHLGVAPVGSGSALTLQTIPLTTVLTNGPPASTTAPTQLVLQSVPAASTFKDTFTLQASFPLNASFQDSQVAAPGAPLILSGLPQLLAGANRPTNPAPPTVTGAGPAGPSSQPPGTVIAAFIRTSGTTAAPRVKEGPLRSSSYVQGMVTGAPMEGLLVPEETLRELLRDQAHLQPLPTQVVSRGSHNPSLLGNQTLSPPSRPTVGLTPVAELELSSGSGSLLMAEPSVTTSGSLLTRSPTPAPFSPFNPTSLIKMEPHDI
ETV6, sequence (P41212 whole entry): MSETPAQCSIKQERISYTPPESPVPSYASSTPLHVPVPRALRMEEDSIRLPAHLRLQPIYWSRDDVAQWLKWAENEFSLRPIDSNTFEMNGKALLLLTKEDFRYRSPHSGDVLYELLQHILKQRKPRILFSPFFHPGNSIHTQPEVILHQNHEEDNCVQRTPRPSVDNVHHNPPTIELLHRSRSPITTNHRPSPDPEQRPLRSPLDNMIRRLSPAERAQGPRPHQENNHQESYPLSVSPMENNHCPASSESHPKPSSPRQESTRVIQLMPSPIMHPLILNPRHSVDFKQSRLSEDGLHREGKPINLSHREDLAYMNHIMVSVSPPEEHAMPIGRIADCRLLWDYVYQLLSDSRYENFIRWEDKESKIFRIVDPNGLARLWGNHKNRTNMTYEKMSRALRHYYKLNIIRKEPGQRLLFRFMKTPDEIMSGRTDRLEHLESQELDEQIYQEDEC

Regarding CGCGAC, the binding signal was 1.08 fold enrichment (6-mer frequency, TF over GST control) with FLI1; 1.09 fold enrichment (6-mer frequency, TF over GST control) with GABPA; 1.04 fold enrichment (6-mer frequency, TF over GST control) with ERG; 1.12 fold enrichment (6-mer frequency, TF over GST control) in the assay with ELF1; 1.12 fold enrichment (6-mer frequency, TF over GST control) in the assay with EHF; 1.08 fold enrichment (6-mer frequency, TF over GST control) with SPI1. The binding signal with SPIB was 1.11 fold enrichment (6-mer frequency, TF over GST control); with FEV, 1.01 fold enrichment (6-mer frequency, TF over GST control); with ETV5 it was 1.08 fold enrichment (6-mer frequency, TF over GST control); with SPIC, 1.31 fold enrichment (6-mer frequency, TF over GST control); with ELF4 it was 1.09 fold enrichment (6-mer frequency, TF over GST control); with ETV1 it was 1.06 fold enrichment (6-mer frequency, TF over GST control). Besides, the binding signal with ERF was 1.16 fold enrichment (6-mer frequency, TF over GST control); in the assay with ETV3L, 1.04 fold enrichment (6-mer frequency, TF over GST control); with ETS2, 1.12 fold enrichment (6-mer frequency, TF over GST control); with ETV3, 1.04 fold enrichment (6-mer frequency, TF over GST control); with ETV6 it was 1.04 fold enrichment (6-mer frequency, TF over GST control).

(Values after article PMC7862700, “An all-to-all approach to the identification of sequence-specific readers for epigenetic DNA modifications on cytosine”.)
